# Measured values from PubChem BioAssay (NCI).
# The panel holds about 83,000 compounds, 20% with a hit somewhere; the sample as a whole holds those more often.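 Treatment: one concentration, 48 hours, 96-well format. Scoring: percent growth, with anything below 10 considered active.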 Unmarked numbers belong to inactive results. Activity calls are given as the source filed them.
# What was measured:
# Assay in all cases: NCI-60 one-dose screen, 48 h (100 = growth as untreated, 0 = no growth, -100 = all killed)
# Conditions in all cases: 10 µM unless noted
# [1] = system: DU-145 prostate
# [2] = system: K-562 leukemia
# [3] = system: MALME-3M melanoma
# [4] = system: MDA-MB-231 breast
# [5] = system: RXF 393 renal
# [6] = system: SF-268 CNS
# [7] = system: SF-295 CNS
# [8] = system: SF-539 CNS
# [9] = system: UACC-257 melanoma
# [10] = system: M14 melanoma
# [11] = system: HCT-15 colon
# [12] = system: HT29 colon
# [13] = system: SNB-75 CNS
# [14] = system: SNB-19 CNS
# [15] = system: U251 CNS
# [16] = system: PC-3 prostate
# [17] = system: SK-MEL-5 melanoma
# [18] = system: UACC-62 melanoma
# [19] = system: LOX IMVI melanoma
# [20] = system: SK-MEL-28 melanoma
SMILES,growth [1],growth [2],growth [3],growth [4],growth [5],growth [6],growth [7],growth [8],growth [9],growth [10],growth [11],growth [12],growth [13],growth [14],growth [15],growth [16],growth [17],growth [18],growth [19],growth [20]
C=CCn1c(SCC(=O)Nc2ccc(C(=O)/C=C/c3cc(OC)c(OC)c(OC)c3)cc2)nnc1-c1ccccc1,76.7%,48.9%,91%,98.9%,97.8%,93.5%,92.6%,96.2%,81.4%,86.9%,61.1%,49.1%,95.2%,86%,64.4%,94.1%,77.3%,84.6%,68.7%,110%
Cc1nn(-c2ccc(-c3ccc(OC(F)(F)F)cc3)cc2)c2nc(-c3ccccc3)nc(N)c12,104%,93.1%,118%,85.1%,104%,97.2%,110%,100%,101%,102%,95.6%,90.2%,95%,90.7%,85.5%,93.2%,100%,99.9%,93.8%,115%
O=C(NCc1ccccc1)c1ccc2c(c1)NC(=O)[C@@H]1CCCN21,99.7%,106%,92.2%,103%,109%,95.6%,98.7%,105%,104%,95.8%,99.6%,103%,86.6%,94.6%,102%,103%,101%,93.7%,91.2%,103%
C#C[C@@]1(O)[C@@H](CO)O[C@@H](n2ccc3c(N)ncnc32)[C@@H]1O,3.75% (active),4.79% (active),-13.2% (active),-14.7% (active),-33.6% (active),9.98% (active),5.82% (active),8.04% (active),17.3%,-38.6% (active),2.94% (active),2.83% (active),-25.6% (active),7.29% (active),3.15% (active),-21.4% (active),-52.7% (active),-16.5% (active),-68.6% (active),63.6%
O=C(CSC(=S)N1CCCCC1)Nc1ccccc1,106%,90.2%,101%,103%,110%,93.3%,103%,101%,92.4%,98.6%,99.1%,91.2%,93.1%,99.6%,97.6%,92.6%,97.5%,91.6%,94.2%,104%
NS(=O)(=O)c1ccc(-n2ncc(NC(=O)Nc3ccc(S(=O)(=O)Nc4nccs4)cc3)c2-c2ccccc2)cc1,109%,96.1%,97.2%,112%,120%,101%,99.3%,98.2%,104%,95.8%,104%,99.9%,65.7%,103%,102%,111%,105%,98.4%,101%,102%
Oc1c(CCl)cc(Cl)cc1Cc1cc(Cl)cc(Cc2cc(Cl)cc(CCl)c2O)c1O,44%,7.26% (active),27.9%,40.2%,45.4%,17.1%,62.7%,40.7%,36.1%,27.1%,12.8%,56.9%,56.8%,27.6%,31.7%,17.9%,-1.94% (active),4.56% (active),47.7%,30%
Cc1nnc(/N=C2\NC(=O)/C(=C/c3ccc(N(C)C)cc3)S2)s1,84%,49.7%,56.9%,103%,76.9%,73%,47.9%,83.7%,83.3%,51.1%,47.7%,106%,67.5%,80.1%,72.1%,57.8%,42.7%,74.9%,64.6%,69.2%
CC(C)C[C@H](C(=O)O)N(C)C(=O)[C@@H]1CCCN1C(=O)[C@H](C)OC(=O)[C@H](CCC(N)=O)NC(=O)[C@@H]1CCC(=O)N1,106%,93.2%,109%,108%,135%,97.4%,93.7%,97.7%,95.2%,99.9%,95.9%,104%,84.3%,102%,-37% (active),96.6%,95.6%,102%,104%,103%
Nc1c(C(=O)Nc2cccc3ccccc23)sc2nc3c(cc12)COCC3,58.7%,17.5%,60.8%,53.3%,41.4%,56.5%,28.9%,30%,54.5%,35.7%,32.2%,12.4%,30.9%,33.4%,30%,53.5%,31%,30.2%,42.7%,60.6%
Nc1c(C(=O)Nc2ccccn2)sc2nc3c(cc12)CCCC3,72%,14.1%,62.7%,66.5%,84.7%,62.4%,34%,39.3%,67.8%,18%,27.4%,21.7%,38.1%,45.7%,33.2%,64.9%,26.3%,41.2%,41.5%,64.8%
O=[N+]([O-])c1ccc(Oc2ccc(-c3ccccc3)cc2)cc1,97.5%,70.8%,109%,88.5%,102%,94.5%,89.4%,94.7%,98.1%,98.3%,81.8%,76.6%,93.5%,94%,88.5%,75.8%,88.2%,63%,96.3%,105%
CC[C@]12C=CCN3CC[C@@]4(c5ccc(OC)cc5N(C)[C@H]4[C@@](O)(C(=O)OC)[C@@H]1OC(=O)CCC(=O)O[C@H]1CC[C@H]4[C@@H]5CC[C@H]6CC(=O)CC[C@]6(C)[C@H]5CC[C@]14C)[C@@H]32,43.7%,8.73% (active),42.5%,34.6%,25.9%,46.2%,7.7% (active),47.3%,26.9%,26%,15.1%,-2.17% (active),41.9%,37.5%,18.1%,12.3%,7.1% (active),29.3%,27.9%,46.5%
COc1cc(/C=C/C(=O)/C=C/c2cc3ccc(Cl)cc3n(Cc3ccccc3)c2=O)ccc1O,-35.1% (active),3.2% (active),4.83% (active),-16.7% (active),-79.9% (active),13.7%,5.91% (active),9.94% (active),-13.9% (active),-11.3% (active),-46.1% (active),-46.5% (active),63.3%,13.3%,-64.7% (active),-2.36% (active),-80.5% (active),-56% (active),-90% (active),3.48% (active)
COC(=O)c1ccc2c(c1)NC(=O)[C@@H]1CCCN21,106%,96.7%,105%,97.3%,106%,94.7%,100%,93.8%,98.3%,102%,96.6%,98.5%,83.1%,94.2%,102%,100%,96.8%,94.6%,88.5%,106%
O=C(Nc1ccc(N=Cc2ccccc2O)cc1)NC1C=c2ccccc2=CC1 (stereo not given),102%,87%,99.1%,92%,108%,91.9%,102%,100%,91.6%,110%,100%,104%,86.3%,100%,93.2%,104%,98.7%,92.7%,105%,99.8%
